Source: the supplement of paper PMC7156485
Several values for one entry are separate records, joined by “and”; a condition that tells them apart may be missing. Equal values may be shown once.

tested on: TDF; test: H1.0 immunofluorescence intensity relative to DMSO (% of DMSO); higher = stronger H1.0 induction, active = 120 or more; conditions: concentration: 10 µM; 24 h
In short: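 After 24 h at 37 °C with compounds at 10 µM, in triplicate, HCC1569 and TDF cells were fixed with 3.7% formaldehyde. Immunostaining used a rabbit anti-H1.0 antibody and an AlexaFluor 647 secondary, with DAPI, and six fields per well were imaged at ×10. H1.0 nuclear intensity or cell number is presented as percent of the plate control, from the median of replicates, with HCC1569 values smoothed for positional effects.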
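Note: TDF is a line of transformed human dermal fibroblasts of mesenchymal origin.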

H1.0 immunofluorescence intensity, inactive:
Nc1c2c(nc3ccccc13)CCCC2O.O=C(O)C=CC(=O)O (stereo not drawn) [Hydroxytacrine maleate] 96.8
CC1C(=O)OC2CC34C5CC(C(C)(C)C)C36C(OC(=O)C6O)OC4(C(=O)O5)C21O (stereo not drawn) [Ginkgolide A] 92.3
O=P(O)(O)C(Cl)(Cl)P(=O)(O)O [Clodronic acid] 88.3
O=C([O-])CCCc1ccccc1.[Na+] [Sodium Phenylbutyrate] 96.4
CN(Cc1cc(Br)cc(Br)c1N)C1CCCCC1 [Bromhexine] 88.6
O=c1c(OC2OC(C(O)CO)C(O)C2O)c(-c2ccc(O)c(O)c2)oc2cc(O)cc(O)c12 (stereo not drawn) [Isoquercitrine] 102
CN(C)CCN(Cc1cccs1)c1ccccn1.Cl [Methapyrilene hydrochloride] 93
C=C1NC(=O)C2=C(CCSC2)N1 95.5
Nc1ccn(C2CCC(CO)O2)c(=O)n1 (stereo not drawn) ["2',3' - Dideoxycytidine"] 100
Nc1nc(=O)c2ncn(COC(CO)CO)c2[nH]1 [Ganciclovir] 95.2
O=C1Nc2ccc(I)cc2C1=Cc1cc(Br)c(O)c(Br)c1 93.5 and 85.7
C[N+](C)(C)CCOC(N)=O [Carbamylcholine] 93.3
CC(N)(Cc1ccc(O)c(O)c1)C(=O)O [L-alpha-Methyl DOPA] 91.3
